# Screening data from PubChem BioAssay.
# In the library only some 1.9% were active in any assay of this set; here they are far more common.
# TsaE inh: YjeE (TsaE) inhibition, E. coli; 0.05% of 71,000 active; Potency, µM; AID 605; purified YjeE enzyme, qHTS inhibition assay
#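 Fluorescence polarization of a BODIPY Texas Red–ADP probe (2 uM) bound to purified YjeE (10 uM) was read after 15 min room-temperature incubation with compounds. Loss of polarization marks inhibitors; ADP serves as titrated control.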
# Hsp90 Hop PPI: changes Hsp90-Hop TPR2A binding signal, up or down. AlphaScreen TPR2A-His6 binding biotin-Hsp90 C-terminal peptide. Potency, µM (doses to about 57 µM). 0.44% of 71,000 active; active = well fitted curve in either direction with a large enough effect; inconclusive = small, poorly fitted or top-dose-only effect, or another doubt
# 15-hLO inh: 15-hLO (ALOX15) enzyme inhibition; P16050; purified 15hLO-1, xylenol orange hydroperoxide absorbance; Potency, µM (highest dose often 57.1 µM), hits mostly inhibitors; 1.4% of 74,000 active; AID 887; also: nearly all actives have a fitted effect of over 55% in size
#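 Hydroperoxide formed from arachidonic acid (50 uM) by purified human 15hLO-1 (40 nM) oxidizes ferrous iron, and the ferric-xylenol orange complex is read at 573 versus 405 nm. Compounds were preincubated 15 min; reaction ran 6 min at room temperature.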
# BRCT inh red: BRCT-phosphoprotein interaction inhibition (red fluorophore). P38398. BRCT-phosphopeptide binding, red fluorescence polarization. Potency, µM (series often up to 76.9 µM), actives largely listed as inhibitors. 0.03% of 75,000 active
# Target sequence (P38398 whole entry, looked up): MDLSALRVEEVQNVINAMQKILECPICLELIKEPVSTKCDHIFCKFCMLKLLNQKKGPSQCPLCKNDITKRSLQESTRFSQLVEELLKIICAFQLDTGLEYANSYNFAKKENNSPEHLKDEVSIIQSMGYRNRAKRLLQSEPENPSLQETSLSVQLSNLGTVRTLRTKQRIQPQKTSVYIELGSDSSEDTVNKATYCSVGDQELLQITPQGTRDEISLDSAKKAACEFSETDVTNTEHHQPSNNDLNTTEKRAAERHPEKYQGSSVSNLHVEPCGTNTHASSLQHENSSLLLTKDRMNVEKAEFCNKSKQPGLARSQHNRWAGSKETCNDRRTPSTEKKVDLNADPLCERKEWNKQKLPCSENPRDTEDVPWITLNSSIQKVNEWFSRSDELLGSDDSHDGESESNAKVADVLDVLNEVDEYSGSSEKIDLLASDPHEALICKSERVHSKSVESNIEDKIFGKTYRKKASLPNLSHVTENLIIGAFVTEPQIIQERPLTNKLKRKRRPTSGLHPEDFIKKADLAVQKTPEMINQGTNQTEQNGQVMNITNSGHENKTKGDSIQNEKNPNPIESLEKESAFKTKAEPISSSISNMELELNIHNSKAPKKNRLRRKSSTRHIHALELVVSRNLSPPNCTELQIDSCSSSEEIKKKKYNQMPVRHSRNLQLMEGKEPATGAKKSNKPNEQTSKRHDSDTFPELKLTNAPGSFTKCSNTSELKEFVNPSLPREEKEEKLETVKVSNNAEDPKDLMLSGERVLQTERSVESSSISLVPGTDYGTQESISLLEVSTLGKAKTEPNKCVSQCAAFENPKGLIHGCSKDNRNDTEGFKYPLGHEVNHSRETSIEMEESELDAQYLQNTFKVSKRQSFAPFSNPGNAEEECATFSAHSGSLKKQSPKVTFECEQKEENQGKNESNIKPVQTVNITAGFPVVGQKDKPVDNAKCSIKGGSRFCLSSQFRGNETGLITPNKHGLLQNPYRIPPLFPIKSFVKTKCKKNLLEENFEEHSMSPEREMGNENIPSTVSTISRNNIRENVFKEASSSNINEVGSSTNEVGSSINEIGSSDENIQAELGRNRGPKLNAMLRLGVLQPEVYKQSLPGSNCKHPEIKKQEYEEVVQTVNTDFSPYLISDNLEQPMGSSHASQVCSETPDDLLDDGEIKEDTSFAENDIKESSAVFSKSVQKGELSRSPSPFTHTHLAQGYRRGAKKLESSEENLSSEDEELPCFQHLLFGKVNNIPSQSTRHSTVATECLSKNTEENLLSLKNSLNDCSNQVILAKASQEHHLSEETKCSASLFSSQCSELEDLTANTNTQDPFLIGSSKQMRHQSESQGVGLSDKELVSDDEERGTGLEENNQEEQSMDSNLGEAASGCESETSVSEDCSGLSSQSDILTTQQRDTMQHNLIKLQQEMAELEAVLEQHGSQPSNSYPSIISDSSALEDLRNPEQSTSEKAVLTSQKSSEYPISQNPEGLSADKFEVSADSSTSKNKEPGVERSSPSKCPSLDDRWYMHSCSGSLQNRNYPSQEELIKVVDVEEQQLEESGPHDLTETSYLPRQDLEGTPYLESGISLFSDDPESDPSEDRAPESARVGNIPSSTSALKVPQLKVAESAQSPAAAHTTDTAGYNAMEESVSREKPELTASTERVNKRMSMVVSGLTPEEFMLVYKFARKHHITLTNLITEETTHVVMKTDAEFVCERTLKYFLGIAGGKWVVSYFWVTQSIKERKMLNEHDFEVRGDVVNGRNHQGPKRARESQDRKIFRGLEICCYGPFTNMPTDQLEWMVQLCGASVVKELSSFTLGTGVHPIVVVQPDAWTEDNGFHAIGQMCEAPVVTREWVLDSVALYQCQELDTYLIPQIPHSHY
#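 Rhodamine-labelled pBACH1 10-mer (100 nM) bound to BRCT domain (100 nM) at pH 7.3; compounds incubated 12 min room temperature, polarization read. Free peptide defines full inhibition; unlabelled decapeptide titrated as control.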
# BRCT inh green: BRCA1 BRCT-phosphoprotein interaction inhibition. P38398. BRCA1 BRCT-phosphopeptide binding, green fluorescence polarization. Potency, µM (doses to about 76.9 µM), usual class: inhibitors. 0.05% of 75,000 active
#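 Compounds were incubated for 12 min at room temperature with a complex of 100 nM fluorescein-tagged pBACH1 decapeptide and 250 nM His-tagged BRCT protein. Buffer was phosphate pH 7.3 with EDTA, DTT and Tween 20. Disruption of binding lowers the polarization signal.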
# Pol III holo inh: inhibitors of bacterial DNA polymerase III holoenzyme | reconstituted DNA polymerase III holoenzyme replication, biochemical | Potency, µM (top dose mostly 57.1 µM) | 0.25% of 71,000 active
#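 Reconstituted *E. coli* holoenzyme (0.35 nM Pol III, 1 nM beta, 154 nM SSB, 2 nM primase) was preincubated with compound for 15 min at RT. Synthesis on 1.4 nM ssM13Gori ran 35 min, then was stopped with PicoGreen/EDTA and read as dsDNA fluorescence.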
# Numbers stand for hits; n = inactive; u = inconclusive; x = no result shown; ! = not active in a repeat; [ ] = another dose, or the depositor's remark. Unless noted, calls follow the shape of the dose curve; as a rule, active = well fitted curve in the direction sought with a large enough effect; inconclusive = small, poorly fitted or top-dose-only effect, or another doubt; inactive = no such curve, though single readings can be large; an effect the other way counts as inactive or inconclusive.
SMILES,TsaE inh,Hsp90 Hop PPI,15-hLO inh,BRCT inh red,BRCT inh green,Pol III holo inh
[O]=[Cr](=[O])([OH])[O][Cr](=[O])(=[O])[OH],n,u,n,n,n,5.01µM!
CN(N=O)c1ccc(O)c(O)c1,n,3.16µM,15.8µM,6.31µM,10µM,0.398µM
CC(C)C[C@H](NP(=O)(O)O[C@@H]1O[C@@H](C)[C@@H](O)[C@@H](O)[C@H]1O)C(=O)N[C@@H](Cc1c[nH]c2ccccc12)C(=O)O,n,n,n,n,n,n
c1ccc2c(c1)Nc1ccccc1S2,n,n,6.31µM,n,n,n
O=S1OCC2C(CO1)C1(Cl)C(Cl)=C(Cl)C2(Cl)C1(Cl)Cl (stereo not drawn),n,n,n,n,n,n
CC1=NCCc2c1[nH]c1cc(O)ccc21,n,n,n,n,31.6µM!,n
C[C@]12CC[C@H](O)C[C@@H]1CC[C@H]1[C@H]2CC[C@]2(C)[C@H](C(=O)CO)CC[C@@H]12,n,n,n,n,n,n
N#CC(C#N)=Cc1cc(O)c(O)c(O)c1,n,7.94µM,7.94µM,n,n,n
O=C(O)[C@@H]1[C@H](C(=O)O)[C@]2(Cl)C(Cl)=C(Cl)[C@@]1(Cl)C2(Cl)Cl,n,n[11 µM],2.51µM,n[15.4 µM],n[15.4 µM],2µM
O=C1C=CC(=O)c2c(O)cccc21,x,x,2µM,u,n[3.08 µM],x
C#CCN[C@@H](C)Cc1ccccc1,n,n,n,n,n,n
Cc1cc2c(s1)NC(=O)CN=C2c1cccs1,n,n,n,n,n,n
c1cc2cc(c1)C[n+]1ccc(c3ccccc31)NCc1ccc(cc1)CNc1cc[n+](c3ccccc13)C2,n,n,u,n,n,31.6µM
O=C(O)CN1CCN(CC(=O)O)CC(=O)[O][Hg][O]C(=O)C1,n,n[11 µM],0.159µM,n[15.4 µM],n[15.4 µM],n[11.4 µM]
Cc1c(OCC(F)(F)F)ccnc1CS(=O)c1nc2ccccc2[nH]1 (stereo not drawn),n,n,25.1µM!,n,n,n
Oc1cccc(Cl)c1Cl,n,n,n,n,n,n
O=C(O)c1ccccc1-c1c2cc(Br)c(=O)cc-2oc2[c]([Hg])c(O)c(Br)cc12,n,n,0.251µM,1.58µM,0.794µM,n
Cc1ccc(NC(=[OH+])c2cc3ccccc3cc2O)c(C)c1.Cc1ccc(NC(=[OH+])c2cc3ccccc3cc2O)c(C)c1.[Ni],n,n[11 µM],3.98µM,n[15.4 µM],n[15.4 µM],n[11.4 µM]
O=C1CN=C(c2cccs2)c2c(sc3c2CCCC3)N1,n,n,15.8µM,n,n,n
Oc1ccccc1O,n,n,15.8µM,n,n,n
O=C(O)Cc1cccnc1C(=O)O,n,7.94µM,n,n,n,n
CN1CC=C(c2c[nH]c3ccccc23)CC1,n,n[2.3 µM],0.631µM,n,n,n
Brc1ccc(Oc2ccc(Br)cc2Br)c(Br)c1,n,31.6µM,n,n,n,n
CCCCCCCCCCCCCC(=O)O[C@H]1[C@@H](C)[C@@]2(O)[C@@H](C=C(CO)C[C@]3(O)C(=O)C(C)=C[C@@H]23)C2C(C)(C)[C@]21OC(C)=O (stereo partly drawn),n,n,n,n,n,n
C/C=C1\C[C@H](C)[C@](O)(CO)C(=O)OCC2=CCN3CC[C@@H](OC1=O)[C@@H]23,n,n,x,x,x,n
SMILES,TsaE inh,Hsp90 Hop PPI,15-hLO inh,BRCT inh red,BRCT inh green,Pol III holo inh
C=CCN1CC[C@@]23CCCC[C@@H]2[C@@H]1Cc1ccc(O)cc13,n,n,n,n,n,n
COc1ccc2c3c([nH]c2c1)C(C)=NCC3,n,n,n,n,n,n
Oc1ccc2c3c1O[C@@H]1c4[nH]c5c(c4C[C@@]4(O)[C@@H](C2)N(CC2CC2)CC[C@]314)C[C@]1(O)[C@@H]2Cc3ccc(O)c4c3[C@@]1(CCN2CC1CC1)[C@H]5O4,n,u,n,n,n,n
O=C(O)COc1ccccc1,n,n,u,n,n,n
N[C@]1(C(=O)O)CC[C@@H](C(=O)O)C1,n,n,x,x,x,n
CC[C@H](CO)NC(=O)[C@@H]1C=C2c3cccc4[nH]cc(c34)C[C@@H]2N(C)C1,n,n,n,n,n,n
O=C1C[C@@H]2OCC=C3CN4CC[C@]56c7ccccc7N1[C@H]5[C@@H]2[C@H]3C[C@@H]46,n,n,x,x,x,n
